Screening results (PubChem)
Only some compounds are listed: those with a hit (about 21% of all), similar ones and a draw of the others.
NS1 function inh: blocks influenza NS1 protein function; actives 0.4% (n = 270,000); Potency, µM (titrated, usually from 46.1 µM); calls by dose curve; note: actives are rising curves; nearly all actives have a fitted effect of over 50% in size
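Read-out: OD600 growth recovery of NS1-expressing budding yeast. Cells grown overnight at 30C in -URA glucose medium, washed, resuspended and diluted 1:100 in 2% galactose assay medium, pH 6.0. Same strain lacking NS1 served as positive control.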
CHX counter: affects cycloheximide protein synthesis inhibition readout, counter-screen; cell reporter, cycloheximide protein synthesis inhibition counterscreen; max response, %; actives 12% (n = 300,000); AID 2314; in the data active = max response mostly above about 13%, no sharp cut-off; inactive = mostly below about 14%; note: read at 38.3 µM for the half of the compounds with a filed dose
Shiga toxin inh: Shiga toxin inhibition. inhibition, % at 38.7 µM. AID 2315. actives 9.2% (n = 290,000). Vero cells, Shiga toxin protein synthesis inhibition reporter; in the data active = inhibition mostly above about 28%, no sharp cut-off; inactive = mostly below about 43%
Pf growth 48h: inhibits P. falciparum growth in the first generation, 48 h; P. falciparum luciferase growth in erythrocytes, 48 h; Potency, µM (top dose mostly 28.7 µM), usual class: inhibitors; actives 5.9% (n = 310,000)
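Parasite viability was followed by luminescence of a genomically integrated firefly luciferase. Cultures held 0.1% parasitemia at 2% hematocrit (final), incubated under 5% CO2 at 37 C.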
Pf growth 96h: P. falciparum growth inhibition at 96 hours. P. falciparum luciferase reporter growth, 96 h. Potency, µM (top dose mostly 28.7 µM), usual class: inhibitors. actives 6.9% (n = 320,000). AID 504834
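Parasite growth measured via integrated firefly luciferase reporter in P. falciparum. Infected erythrocytes at 2% hematocrit, 0.05% parasitemia final were treated 96 hours at 37 C under 5% CO2, and luminescence was read.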
Large screens that a line does not name were inactive. Unless noted, calls come from the whole dose curve; as a rule, active = well fitted inhibition curve with a large enough effect; inconclusive = small, poorly fitted or top-dose-only effect, or another doubt; inactive = no such curve, though single readings can be large or run the other way.

CC(C)[C@H]1CN(C)CCN1Cc1cn(C)nc1-c1cccc(Cl)c1	Pf growth 96h inconclusive
CCN(CC)C(=O)c1ccc(/C=C/c2c[nH]c3ccccc23)[n+](C)c1	Pf growth 48h 0.74µM, Pf growth 96h 0.37µM
O=C1C2C(C(=O)N1/N=C/c1ccc(N3CCCCC3)o1)C1C=CC2C12CC2 (centres undefined)	Pf growth 96h inconclusive
COC(=O)c1ccc(COc2ccc(C)c(C)c2)o1	CHX counter 27, Shiga toxin inh 98
CCOCc1cnc(C)nc1NCC(=O)c1c(C)[nH]c2ccccc12	Pf growth 48h 2.08µM, Pf growth 96h 1.65µM
COc1ccccc1N1CCN(C(=O)CCNS(=O)(=O)c2ccc(Br)s2)CC1	none
Cc1ccccc1/C=N/N=C1/NC(=O)CCS1	CHX counter 40, Shiga toxin inh 92, Pf growth 48h inconclusive
Cn1nc(C(=O)Nc2nc3ccccc3[nH]2)ccc1=O	CHX counter 46, Shiga toxin inh 84 (no result: NS1 function inh)
COc1ccc2c(c1)OC[C@H]1[C@H]2N2C(=O)c3cc(Cl)ccc3NC(=O)[C@@]2(C)[C@H]1c1ccccc1	Pf growth 48h 9.28µM, Pf growth 96h 3.29µM (no result: NS1 function inh, CHX counter, Shiga toxin inh)
Cc1ccc(Nc2nnc(SCC(=O)Nc3cccnc3Cl)s2)cc1C	CHX counter 27, Shiga toxin inh 52
O=C(N/N=C/c1cccnc1)c1cc(Br)ccc1O	CHX counter 26, Shiga toxin inh 53
Cc1ccc(Sc2ccc(CN3CCCC3)cc2[N+](=O)[O-])cc1	Pf growth 96h inconclusive
COc1ccc(-c2csc(NC(=O)c3ccccc3NS(=O)(=O)c3ccc(C)cc3)n2)cc1	none
O=C(Nc1ccc(CN2CCOCC2)cc1)c1cc2ccccn2n1	CHX counter 22, Shiga toxin inh 38
COc1ccc(/C=N/NC(=O)c2ccc(=O)n(C)c2)cc1OC	Pf growth 96h inconclusive (no result: NS1 function inh)
CCOC(=O)COc1cc(-n2c(=S)[nH]c3ccccc3c2=O)c(Cl)cc1Cl	Pf growth 48h inconclusive (no result: NS1 function inh)
COc1cccc(C(=O)Nc2ccc(S(=O)(=O)NCc3ccco3)cc2)c1	none (no result: Pf growth 96h)
CCN(CC)S(=O)(=O)c1cccc(N=Nc2sc(N)nc2C)c1	Pf growth 96h 12µM
CCCCCC1=CCC/C1=N\NC(=O)c1ccc2c(c1)OCO2	CHX counter 19, Pf growth 48h inconclusive, Pf growth 96h inconclusive (no result: NS1 function inh)
CCN(CC)C(=O)C1CCCN(C/C=C/c2ccccc2)C1 (centres undefined)	Pf growth 96h inconclusive
CCSc1nnc(NC(=O)CCNS(=O)(=O)c2ccccc2F)s1	Pf growth 96h inconclusive
Nc1c2c(nc3ccccc13)CCC2	Pf growth 48h inconclusive
COc1ccc(CNC(=O)CN(Cc2ccccc2)S(=O)(=O)c2ccc(Cl)cc2)cc1	Pf growth 96h inconclusive (no result: Pf growth 48h)
O=C(CN1CCOCC1)Nc1nc(-c2ccc3c(c2)CCN3S(=O)(=O)c2ccccc2)cs1	Pf growth 48h 2.1µM (no result: Pf growth 96h)
CS(=O)(=O)N1CCc2cc(C(=O)N3CCCC3)ccc21	Pf growth 96h inconclusive (no result: NS1 function inh)
O=C(CN1C(=O)c2ccccc2S1(=O)=O)NCc1ccco1	none
COC(=O)c1ccc(C(=O)N2CCCC(CNC(=O)c3ccc(F)cc3)C2)cc1 (centres undefined)	none
CC(=O)Nc1ccc(SCC(=O)c2cc(C)n(CC(F)(F)F)c2C)cc1	CHX counter 35, Shiga toxin inh 71 (no result: Pf growth 48h)
Cc1c(S(=O)(=O)Nc2cccc(Cl)c2)c(=O)n(C)c(=O)n1C	none (no result: Pf growth 48h)
CCCN(CC(=O)Nc1ccccc1C)C(=O)/C=C/c1cccs1	none
C/C(=N\NC(=O)c1ccccc1)c1c(C)[nH]n(-c2ccccc2)c1=O	CHX counter 49, Shiga toxin inh 61
CCC(CC)NC(=O)Nc1ccc(C)cc1	none
CC(C)COC(=O)c1ccc(NC(=O)C2C3CCC(C3)C2C(=O)O)cc1 (centres undefined)	CHX counter 61.8, Shiga toxin inh 73.6
CN1C(=O)CSc2ccc(NC(=O)Nc3ccccn3)cc21	CHX counter 50 (no result: Pf growth 48h)
COc1ccc(NC(=O)c2cc(F)cc(F)c2)cc1Cl	CHX counter 27.4, Shiga toxin inh 82.0 (no result: Pf growth 96h)
CCOC(=O)N1CCN(CC(O)COc2ccc(C)cc2C(C)(C)C)CC1 (centres undefined)	Pf growth 48h inconclusive
COC(=O)[C@@H]1O[C@@H](SCCN)[C@@H](O)[C@H](O)[C@H]1O	none (no result: CHX counter, Shiga toxin inh, Pf growth 48h, Pf growth 96h)
Cn1cc(C(=O)N2CCN(c3ccccn3)CC2)c(=O)c2cc(S(=O)(=O)N3CCOCC3)ccc21	none
COc1cccc(CC(NC(C)=O)C(=O)NC2CCN(S(=O)(=O)c3cccc4ccccc34)CC2)c1 (centres undefined)	Pf growth 96h 12µM (no result: Pf growth 48h)
CCOc1ccc2[nH]c3c(N4CCC5(CC4)OCCO5)ncnc3c2c1	Pf growth 48h inconclusive, Pf growth 96h 12µM
CCOC(=O)c1oc2ccc(Cl)cc2c1NC(C)=O	none (no result: NS1 function inh)
COc1ccc(CCC(=O)N2CCCC(Nc3ccc(C)c(C)c3)C2)cc1OC (centres undefined)	CHX counter 23, Pf growth 96h inconclusive
COc1cccc(/C=N/NC(=O)c2[nH]c(C)c(C(=O)N/N=C/c3cccc(OC)c3O)c2C)c1O	CHX counter 39.6, Pf growth 48h 9.28µM (no result: Pf growth 96h)
O=C(CSc1ccc(Cl)cc1)Nc1cc(-c2nc3ncccc3o2)ccc1Cl	Pf growth 48h inconclusive, Pf growth 96h 4.7µM
Cc1c(Cl)cccc1Nc1nc(N)nc(CSC(=S)N2CCOCC2)n1	CHX counter 39, Pf growth 96h inconclusive (no result: NS1 function inh)
Cc1ccc(-c2nn(-c3ccccc3)cc2C(=O)N2CCOCC2)cc1	Pf growth 96h 2.3µM
Cc1ccc(NS(=O)(=O)c2c(C)[nH]c(=O)[nH]c2=O)c(C)c1	none
CC(C)n1c(CCC(=O)O)ccc1-c1ccccc1	Pf growth 96h inconclusive (no result: Pf growth 48h)
COC(=O)c1cc(S(=O)(=O)N2CCOCC2)c(Cl)cc1N1CCOCC1	none (no result: Pf growth 96h)
CCN(Cc1ccccc1)C(=O)CCc1nnc(CCCc2ccccc2)o1	CHX counter 22, Shiga toxin inh 57
CN(Cc1ccccc1)C(=O)c1cccc(N2C(=O)C3CC=CCC3C2=O)c1 (centres undefined)	none
COc1ccc(CCN2CC(C(=O)NCCc3ccccc3C(F)(F)F)CCC2=O)cc1 (centres undefined)	CHX counter 66, Shiga toxin inh 70
O=C(COC(=O)c1ccc(N2CCCC2=O)cc1)Nc1ccccc1	none (no result: NS1 function inh, CHX counter, Shiga toxin inh)
CC(CC(=O)O)CC(=O)Nc1cc([N+](=O)[O-])ccc1O (centres undefined)	Pf growth 48h inconclusive (no result: NS1 function inh)
CN(C)CCCN(C(=O)c1ccc(S(=O)(=O)N2CCOCC2)cc1)c1nc2ccc(F)cc2s1	none
O=C(COC(=O)COc1ccccc1)NC12CC3CC(CC(C3)C1)C2	none (no result: NS1 function inh, CHX counter, Shiga toxin inh)
CCn1cc([N+](=O)[O-])c(C(=O)N2N=C(c3ccc4ccccc4c3)CC2c2ccccc2O)n1 (centres undefined)	NS1 function inh inconclusive, CHX counter 34.1, Shiga toxin inh 27.4, Pf growth 48h 8.28µM, Pf growth 96h inconclusive
CC(C)CN1C(=O)c2ccc(NC(=O)c3ccco3)cc2C1=O	CHX counter 49, Shiga toxin inh 61, Pf growth 96h inconclusive
CC(=Nc1ccc(C)cc1)c1sc2ccccc2c1O	CHX counter 35, Shiga toxin inh 92
CN1CCC(OC(=O)c2ccccc2)CC1	none
COC(=O)c1cc2ccccc2c(-c2c(O)ccc3ccccc23)c1O	Pf growth 48h 9.28µM, Pf growth 96h inconclusive
O=c1cc(-c2c(F)c(F)c(F)c(F)c2F)oc2ccccc12	none (no result: Pf growth 48h)
